Compound activity as filed in PubChem.
The entries come from a sample that favours hits as a whole.
Glioma ERSR ind – induces the endoplasmic reticulum stress response in human glioma cells; AID 602332; Potency, µM, for the others: at the highest dose activation, actives largely listed as activators; 420,000 tested, 0.02% active; U87-MG GRP78 promoter luciferase reporter, 16 h; note: series mostly up to about 76 µM; % of control where 0% means no effect; nearly all actives have a fitted effect of over 35% in size
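ERSR induction read as luciferase luminescence (Bright-Glo, 10 min at room temperature) in stably transfected human U87-MG glioma cells exposed to compounds for 16 h, using GRP78 as sensor.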
VDR inh – blocks the human vitamin D receptor. Potency, µM, without a hit: max response, negative = inhibition, actives largely listed as inhibitors. 400,000 tested, 0.93% active. P11473. VDR-SRC2-3 peptide fluorescence polarization, 2 h; note: % is set by controls: 0 for no effect and ±100 for the full control effect
Target sequence (P11473 whole entry, looked up): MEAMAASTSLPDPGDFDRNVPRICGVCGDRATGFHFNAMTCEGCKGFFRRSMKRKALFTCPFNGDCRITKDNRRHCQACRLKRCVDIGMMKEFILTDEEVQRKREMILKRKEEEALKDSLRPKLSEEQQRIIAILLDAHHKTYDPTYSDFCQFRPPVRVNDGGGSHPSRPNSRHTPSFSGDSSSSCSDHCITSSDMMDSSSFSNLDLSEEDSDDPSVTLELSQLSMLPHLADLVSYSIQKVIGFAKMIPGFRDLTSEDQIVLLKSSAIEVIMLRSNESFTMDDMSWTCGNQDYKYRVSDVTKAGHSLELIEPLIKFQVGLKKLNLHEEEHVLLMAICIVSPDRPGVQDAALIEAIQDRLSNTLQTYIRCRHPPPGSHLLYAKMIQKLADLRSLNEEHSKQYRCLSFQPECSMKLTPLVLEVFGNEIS
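Compounds are added to VDR with labelled SRC2-3 coactivator peptide and held 2 h at room temperature. Inhibition of the VDR–peptide interaction is then read as a change in fluorescence polarization.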
G9a block – G9a (human) methyltransferase inhibition; G9a H3K9 monomethylation, AlphaScreen, 2 h; Potency, µM (titrated, usually from 102 µM), inactives show at the highest dose activity, negative = inhibition, hits mostly inhibitors; 350,000 tested, 8.8% active; Q96KQ7; note: % is set by controls: 0 for no effect and ±100 for the full control effect; nearly all actives have a fitted effect of over 75% in size
Target sequence (Q96KQ7 913-1193 limits assumed): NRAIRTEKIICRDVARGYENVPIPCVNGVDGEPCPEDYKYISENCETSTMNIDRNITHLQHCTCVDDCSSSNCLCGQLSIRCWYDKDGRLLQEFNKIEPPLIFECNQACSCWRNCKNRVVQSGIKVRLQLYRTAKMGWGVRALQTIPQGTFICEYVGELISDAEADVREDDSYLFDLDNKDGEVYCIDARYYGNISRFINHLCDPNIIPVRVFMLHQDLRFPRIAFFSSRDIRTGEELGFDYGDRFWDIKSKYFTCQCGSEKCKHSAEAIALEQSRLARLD
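Methyltransferase reactions run at room temperature for 2 h (20 nM enzyme, 500 nM biotin-H3K9 peptide, 20 uM SAM) after a 15 min compound preincubation; product detected by AlphaScreen beads and anti-H3K9me1 antibody.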
Sfp PPTase inh – Sfp phosphopantetheinyl transferase inhibition. 310,000 tested, 3.5% active. Potency, µM, without a hit: largest response in the series, negative = inhibition, hits mostly inhibitors. Q9F4F7. AID 1490. Biochemical Sfp PPTase activity, qHTS;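 note: the enzyme is Sfp with the accession as filed and its product quenches rhodamine fluorescence; 0% = enzyme reaction without inhibitor and -100% = no enzyme wells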
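Buffer: 50 mM Hepes-Na pH 7.6, 10 mM MgCl2, 0.01% Nonidet P-40, 0.01% BSA. Enzyme 15 nM, pre-exposed to compound 15 min; substrates then added and fluorescence change tracked over 30 min.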
12-LOX inh – ALOX12 (human) lipoxygenase inhibition. 580,000 tested, 1.1% active. Potency, µM (series often up to 108 µM), for inactives: at the top dose activity change, negative = inhibition, most hits filed as inhibitors. P18054. purified 12hLO, xylenol orange hydroperoxide absorbance. AID 1671190; note: % is set by controls: 0 for no effect and ±100 for the full control effect
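Hydroperoxide product was detected by ferrous iron/xylenol orange as the 573 to 405 nm absorbance ratio. Arachidonic acid at 40 uM (final) was turned over for 30 min at room temperature by 150 nM human 12hLO, pH 7.0 Hepes buffer, after 15 min compound preincubation.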
* marks the source's active call; other numbers are inactive results; ? = inconclusive; . = no result given; ! = not confirmed by another sample; [ ] = dose if it differs, or a comment. Calls come from the whole dose curve; as a rule, active = well fitted curve in the direction sought with a large enough effect; inconclusive = small, poorly fitted or top-dose-only effect, or another doubt; inactive = no such curve, though single readings can be large; an effect the other way counts as inactive or inconclusive. Potency is the fitted concentration of half-maximal effect.

SMILES	Glioma ERSR ind	VDR inh	G9a block	Sfp PPTase inh	12-LOX inh
O=C(NC1CC1)c1ccc(CN(C2CC2)S(=O)(=O)c2ccc3c(c2)CCCC3)cc1	.	.	.	.	0.0%
CC(SC(C)c1ccccc1Cl)C(=O)NC(N)=O (stereo not drawn)	.	.	.	.	-7.4%
S=C1NCCc2ccc(Cl)cc2C1c1ccccc1Cl (stereo not drawn)	-2.2%	-17.0%	?	13.1%	31.6µM*
CCOc1cccc2c1OC(c1cc(OC)c(OC)c(OC)c1)N1N=C(c3ccc(C)o3)CC21 (stereo not drawn)	?	6.9%	12.6µM*	?	.
C/C(=N\NS(=O)(=O)c1ccc([N+](=O)[O-])cc1)c1ccc(NC(=O)c2ccco2)cc1	-0.1%	-20.4%	35.5µM*	-16.4%	-17.2%
O=C(C1CC1)N1CCN(Cc2ccccc2)CC1	-6.0%	-1.3%	.	.	133.5%
CC(C)OCCCn1c(NN)nc2ccccc2c1=O	4.9%	-6.1%	?	-0.2%	24.0%
O=C(Cc1sc(Nc2ccccc2)nc1-c1ccccc1)NCc1ccccn1	-4.7%	7.6%	35.5µM*	14.1µM*	6.5%
Cc1cccc(Cn2c(SCCc3ccccc3)nc3c2c(=O)[nH]c(=O)n3C)c1	.	.	.	.	32.0%
COC(=O)c1cc(OC)c(OC)cc1NC(=O)CN1C(=O)c2ccccc2C1=O	-6.1%	-4.9%	1.8%[59 µM]	16.4%	-9.5%
Cc1ccc(CCCC(=O)NCc2ccc(CN3CCCC3)cc2)cc1	.	.	.	.	-23.1%
O=C(COC(=O)c1cccc(S(=O)(=O)N2CCc3ccccc3C2)c1)NCc1ccco1	-1.1%	-2.3%	?	?	7.9%
COc1ccc2[nH]c(=O)c(CN(C)S(=O)(=O)c3ccc(C)cc3)cc2c1	.	.	.	.	-8.0%
CCCCCCCC(=O)NNC(=O)c1c(O)c2ccccc2[nH]c1=O	1.2%	9.6%	14.4%[12.7 µM]	33.3%	15.7%
O=C(Nc1ccccc1SC1CCCC1)C1CCCC1	.	.	.	.	-19.1%
CCCn1c(N)c(C(c2ccc(OC)cc2)N2CCN(c3ccccc3)CC2)c(=O)[nH]c1=O (stereo not drawn)	-3.4%	56.2µM*	-48.0%[12.7 µM]	-23.8%	-5.1%
COc1ccccc1Cc1nnc(NC(=O)C2CCN(C(=O)c3ccco3)CC2)s1	-1.9%	?	10µM*	44.7µM*	?
Cc1cccc(N(C(=O)CS(=O)CC(=O)Nc2ccc3c(c2)OCO3)C(C)C(=O)NC2CCCC2)c1C (stereo not drawn)	-0.5%	-4.0%	56.2µM*	-14.4%	-22.8%
CCn1cc([N+](=O)[O-])c(C(=O)N2N=C(c3ccc(OC)cc3OC)CC2c2ccccc2O)n1 (stereo not drawn)	0.0%	-8.2%	44.7µM*	-16.0%	-6.8%
Cc1cc(C)nc(SCCC(=O)N(C)C)n1	-2.9%	-7.1%	8.91µM*	50.1µM*	0.0%
Cc1c(P(=O)(c2ccccc2)c2ccccc2)c2ccccc2n1C	-0.9%	.	.	.	20µM*
O=C(CCN1CCOCC1)c1ccc2c(c1)OCCO2	-13.6%	56.2µM*	8.91µM*	-14.7%	40.8%
COc1ccc(S(=O)(=O)N2CCCC2)cc1-c1nc(C(C)C)no1	.	.	.	.	3.3%
COc1cc(/C=C/c2nc3ccccc3s2)cc(OC)c1	.	.	.	.	11.6%
COc1ccccc1OCC(=O)Nc1ccc2c(=O)c3cccc(Cl)c3oc2c1	.	.	.	.	-0.8%
SMILES	Glioma ERSR ind	VDR inh	G9a block	Sfp PPTase inh	12-LOX inh
O=c1[nH]ccc2c(O)cccc12	-5.5%	-3.7%	25.1µM*!	.	12.2%
CO/C([O-])=N/c1c[n+](-c2ccc(C)cc2)no1	-0.6%	16.7%	20µM*	10.3%	?
Cc1nc(N)sc1-c1csc(Nc2ccccn2)n1	-2.9%	-2.2%	?	56.2µM*	-17.3%
CCOCCCn1c(SCC(=O)Nc2oc(C)c3c(C)n[nH]c(=O)c23)nc2ccccc2c1=O	-1.7%	14.4%	.	.	-1.6%
CCN1CCCC1CNC(=O)CC(C)C (stereo not drawn)	.	.	.	.	6.7%
CN(C)c1ccc(C(=S)NCc2ccco2)cc1	-13.0%	?	?	14.1µM*	?
Cc1ccnc(SCCn2c(N3CCN(CCO)CC3)nc3c2c(=O)n(C)c(=O)n3C)n1	.	.	.	.	-0.5%
CN1CCC(=NNC(=O)C(=O)NCc2ccccc2)CC1	-2.0%	0.1%	39.8µM*	0.7%	24.0%
Cc1nc2nc(NCc3ccc(Cl)cc3)[nH]n2c(=O)c1CCO	.	.	.	.	-5.9%
COc1cc([N+](=O)[O-])c(OC)cc1SCc1n[nH]c(=S)n1-c1ccc(F)cc1	1.1%	11.2%	8.91µM*	-9.2%	44.7µM*
COc1cccc(CN2CCC3(CC2)c2[nH]c4ccccc4c2CCN3C)c1	.	.	.	.	-8.0%
CCCCC1(C)OC(=O)C(=Cc2ccc(-c3ccc(Cl)c(C(=O)O)c3)o2)C(=O)O1 (stereo not drawn)	0.0%	22.4µM*	.	44.7µM*	-23.0%
Cc1c(C(=O)NCc2cccc(Cl)c2)sc2nc3n(c(=O)c12)CCCC3	2.4%	6.3%	15.8µM*	.	-0.1%
Cc1cc[n+](Cc2ccc([N+](=O)[O-])cc2)cc1	8.7%	9.0%	44.7µM*	-3.4%	1.1%
CCOC(=O)c1c(N)sc(C(=O)N2CCCC(C(N)=O)C2)c1C (stereo not drawn)	-3.7%	1.2%	.	.	66.1%
Cc1ccc([C@H]2C(C(=O)O)=C[C@@H](CC3CCCC3)N2S(=O)(=O)c2ccc(C)cc2)cc1	1.0%	-15.1%	.	.	39.8µM*
O=C(NNS(=O)(=O)c1ccc(F)cc1)c1ccccc1O	-2.4%	15.5%	31.6µM*	11.1%	0.0%
CCn1c(Sc2nc(C)nc3scc(-c4cccs4)c23)n[nH]c1=O	-8.1%	17.7%	44.7µM*	1.2%	15.0%
CC(C)N(C(=O)c1ccc(Br)cc1)C(C)C	.	.	.	.	-56.0%
O=C(NC(=S)Nc1nc(-c2ccc(Br)cc2)cs1)c1ccco1	-3.0%	13.8%	5.5%	-3.0%	-2.3%
CN1CCN(C2=C(Cl)C(=O)N(c3ccc(Cl)c(Cl)c3)C2=O)CC1	-0.3%	?	31.6µM*	4.3%	.
Cc1cc(/C=C/c2nc3c(ccc4ccccc43)s2)cc(C)c1O	.	.	.	.	6.31µM*
CCN(CC)c1ccc(NC(=O)c2cc3c(OC)cccc3[nH]2)cc1	0.0%	-6.9%	8.91µM*	-7.2%	0.0%
CCOc1ccc(NC(=S)N(CCN2CCOCC2)Cc2ccc3c(c2)CCCN3CC)cc1	-2.7%	-16.7%	28.2µM*	0.1%	9.2%
CCOC(=O)c1oc2cc(OC)ccc2c(=O)c1-c1ccccc1OC	.	.	.	.	-14.6%
SMILES	Glioma ERSR ind	VDR inh	G9a block	Sfp PPTase inh	12-LOX inh
CSc1ccc(/C=N/n2c(C)nnc2C)cc1	-2.2%	12.1%	?	12.3%	5.4%
Fc1c(F)c(F)c(/C=N/Nc2c(F)c(F)c(F)c(F)c2F)c(F)c1F	.	.	.	.	-4.8%
COc1ccccc1Nc1nnc(SCc2nnc(-c3cc(OC)c(OC)c(OC)c3)o2)s1	-2.0%	-16.6%	14.1µM*	-3.4%	4.7%
Cc1cccc(S(=O)(=O)NNC(=O)c2sc(C)nc2C)c1	1.8%	1.1%	?	-1.6%	-11.5%
O=C(NCCc1c[nH]c2ccccc12)c1ccc(Cl)cc1F	.	.	.	.	-9.2%
N#Cc1cnn2c1NC1=C(C(=O)CCC1)C2c1ccccc1 (stereo not drawn)	.	.	.	.	19.1%
Cn1nnnc1SCC1=C(C(=O)O)N2C(=O)C(NC(=O)C(O)c3ccccc3)C2SC1 (stereo not drawn)	-3.6%	50.1µM*	-34.4%[2.33 µM]	-66.4%	.
Cc1noc(/C=C/c2ccccc2F)c1S(=O)(=O)N1CCC(C(=O)N2CCOCC2)CC1	.	.	.	.	-2.6%
C=CCNCC(=O)N1N=C(c2ccc3ccccc3c2)CC1c1ccc(OC)cc1 (stereo not drawn)	-5.0%	-13.1%	8.91µM*	-29.8%	?
